Test results: PubChem BioAssay (NCATS)
Inconclusive results are not listed. Where a call stands in place of a potency, no number is given. Activity calls are given as the source filed them. Unless noted, the call rests on the fitted dose curve; in most records, active means well fitted curve in the direction sought with a large enough effect; inconclusive means small, poorly fitted or top-dose-only effect, or another doubt; inactive means no such curve, though single readings can be large; an effect the other way counts as inactive or inconclusive. Peptide text beside a SMILES is read from it.

What was measured:
[1] = S16 Schwann cell viability assay (CellTiter-Glo assay) (AID 624031);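 further: cellular ATP luminescence as a viability measure; nearly all actives have a fitted effect of over 70% in size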
How it was run: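 Untransfected S16 rat Schwann cells; compound 24 h, 37 °C/5% CO2; CellTiter-Glo ATP luminescence. % activity vs no-cell wells and DMSO controls (0%); concentration-effect curves classed by r2, response magnitude, activity.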

[2] = S16 Schwann cell PMP22 intronic element beta-lactamase assay (AID 624044; calls by dose curve; further: nearly all actives have a fitted effect of over 15% in size)
How it was run: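 Rat S16 Schwann cells with beta-Lac driven by a PMP22 intronic element, compound-treated 24 h at 37 °C. LiveBLAzer FRET B/G read: 460 nm normalized to potassium clavulanate vs DMSO; 535 nm FRET as viability; concentration-effect curves classified.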

AA1029 = experiment: qHTS profiling for inhibitors of Plasmodium falciparum proliferation (AID 504749); further: nearly all actives have a fitted effect of over 60% in size; further: potency means the concentration at half of the fitted maximal effect; details: P. falciparum in erythrocytes, SYBR Green DNA, 72 h; series mostly up to 12.8 µM
How it was run: (§1)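 Readout was DNA-dye fluorescence from lysed cultures, ex 485/em 535 nm. Parasitized red cells had grown 72 h with compound; data scaled between 0.29 uM artemisinin and DMSO wells and corrected using vehicle-only plates.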

CP194 = experiment: as above; details: P. falciparum in erythrocytes, SYBR Green DNA, 72 h; series mostly up to 12.8 µM
How it was run: as §1

CP201 = experiment: as above; details: P. falciparum in erythrocytes, SYBR Green DNA, 72 h; series mostly up to 12.8 µM
How it was run: as §1

CP247 = experiment: as above; details: P. falciparum in erythrocytes, SYBR Green DNA, 72 h; series mostly up to 12.8 µM
How it was run: as §1

CP250 = experiment: as above; details: P. falciparum in erythrocytes, SYBR Green DNA, 72 h; series mostly up to 12.8 µM
How it was run: as §1

CP256 = experiment: as above; details: P. falciparum in erythrocytes, SYBR Green DNA, 72 h; series mostly up to 12.8 µM
How it was run: as §1

CP265 = experiment: as above; details: P. falciparum in erythrocytes, SYBR Green DNA, 72 h; series mostly up to 12.8 µM
How it was run: as §1

CP286 = experiment: as above; details: P. falciparum in erythrocytes, SYBR Green DNA, 72 h; series mostly up to 12.8 µM
How it was run: as §1

CP335 = experiment: as above; details: P. falciparum in erythrocytes, SYBR Green DNA, 72 h; series mostly up to 12.8 µM
How it was run: as §1

DFO2036 = experiment: as above; details: P. falciparum in erythrocytes, SYBR Green DNA, 72 h; series mostly up to 12.8 µM
How it was run: as §1

DIV14 = experiment: as above; details: P. falciparum in erythrocytes, SYBR Green DNA, 72 h; series mostly up to 12.8 µM
How it was run: as §1

DIV17 = experiment: as above; details: P. falciparum in erythrocytes, SYBR Green DNA, 72 h; series mostly up to 12.8 µM
How it was run: as §1

DIV30 = experiment: as above; details: P. falciparum in erythrocytes, SYBR Green DNA, 72 h; series mostly up to 12.8 µM
How it was run: as §1

Dd2 = experiment: as above; details: P. falciparum in erythrocytes, SYBR Green DNA, 72 h; series mostly up to 12.8 µM
How it was run: as §1

P93_24 = experiment: as above; details: P. falciparum in erythrocytes, SYBR Green DNA, 72 h; series mostly up to 12.8 µM
How it was run: as §1

PC15 = experiment: as above; details: P. falciparum in erythrocytes, SYBR Green DNA, 72 h; series mostly up to 12.8 µM
How it was run: as §1

TAB109 = experiment: as above; details: P. falciparum in erythrocytes, SYBR Green DNA, 72 h; series mostly up to 12.8 µM
How it was run: as §1

TAB165 = experiment: as above; details: P. falciparum in erythrocytes, SYBR Green DNA, 72 h; series mostly up to 12.8 µM
How it was run: as §1

## C[C@]1(c2ccccc2)OC(C(=O)O)=CC1=O
[1]
  outcome: inactive
[2]
  Potency: inactive
AA1029
  Potency: inactive
CP194
  Potency: inactive
CP201
  Potency: inactive
CP247
  Potency: inactive
CP250
  Potency: inactive
CP256
  Potency: inactive
CP265
  Potency: inactive
CP286
  Potency: inactive
CP335
  Potency: inactive
DFO2036
  Potency: inactive
DIV14
  Potency: inactive
DIV17
  Potency: inactive
DIV30
  Potency: inactive
Dd2
  Potency: inactive
P93_24
  Potency: inactive
PC15
  Potency: inactive
TAB109
  Potency: inactive
TAB165
  Potency: inactive

## COC1C=CO[C@@]2(C)Oc3c(C)c(O)c4c(O)c(c(C=NN5CCN(C)CC5)c(O)c4c3C2=O)NC(=O)/C(C)=C\C=CC(C)C(O)[C@@H](C)C(O)C(C)[C@H](OC(C)=O)C1C (stereo partly specified)
[1]
  outcome: inactive
[2]
  Potency: inactive
AA1029
  Potency: 2 µM (active)
CP194
  Potency: 4.78 µM (active)
CP201
  Potency: 5.36 µM (active)
CP247
  Potency: 3.98 µM (active)
CP250
  Potency: 6.31 µM (active)
CP256
  Potency: 3.55 µM (active)
CP265
  Potency: 5.01 µM (active)
CP286
  Potency: 2.51 µM (active)
CP335
  Potency: 0.953 µM (active)
DFO2036
  Potency: 3.55 µM (active)
DIV14
  Potency: 0.301 µM (active)
DIV17
  Potency: 0.269 µM (active)
DIV30
  Potency: 0.536 µM (active)
Dd2
  Potency: 0.251 µM (active)
P93_24
  Potency: 0.251 µM (active)
PC15
  Potency: 0.398 µM (active)
TAB109
  Potency: 2 µM (active)
TAB165
  Potency: 0.141 µM (active)

## CN(C)CCc1c[nH]c2ccc(CC3COC(=O)N3)cc12 (stereo unspecified)
[1]
  outcome: inactive
[2]
  Potency: inactive
AA1029
  Potency: inactive
CP194
  Potency: inactive
CP201
  Potency: inactive
CP247
  Potency: inactive
CP250
  Potency: inactive
CP256
  Potency: inactive
CP265
  Potency: inactive
CP286
  Potency: inactive
CP335
  Potency: inactive
DFO2036
  Potency: inactive
DIV14
  Potency: inactive
DIV17
  Potency: inactive
DIV30
  Potency: inactive
Dd2
  Potency: inactive
P93_24
  Potency: inactive
PC15
  Potency: inactive
TAB109
  Potency: inactive
TAB165
  Potency: inactive

## CNC1C(OC2C(O[C@@H]3C(O)C(O)[C@@H](N=C(N)N)C(O)C3N=C(N)N)OC(C)[C@@]2(O)CO)OC(CO)C(O)C1O (stereo partly specified)
[1]
  outcome: inactive
[2]
  Potency: inactive
AA1029
  Potency: inactive
CP194
  Potency: inactive
CP201
  Potency: inactive
CP247
  Potency: inactive
CP250
  Potency: inactive
CP256
  Potency: inactive
CP265
  Potency: inactive
CP286
  Potency: inactive
CP335
  Potency: inactive
DFO2036
  Potency: inactive
DIV14
  Potency: inactive
DIV17
  Potency: inactive
DIV30
  Potency: inactive
Dd2
  Potency: inactive
P93_24
  Potency: inactive
PC15
  Potency: inactive
TAB109
  Potency: inactive
TAB165
  Potency: inactive

## COC(=O)N/N=C/C1=C[N+](=O)c2ccccc2[N+]1=O
[1]
  outcome: inactive
[2]
  Potency: inactive
AA1029
  Potency: inactive
CP194
  Potency: inactive
CP201
  Potency: inactive
CP247
  Potency: inactive
CP250
  Potency: inactive
CP256
  Potency: inactive
CP265
  Potency: inactive
CP286
  Potency: inactive
CP335
  Potency: inactive
DFO2036
  Potency: inactive
DIV14
  Potency: inactive
DIV17
  Potency: inactive
DIV30
  Potency: inactive
Dd2
  Potency: inactive
P93_24
  Potency: inactive
PC15
  Potency: inactive
TAB109
  Potency: inactive
TAB165
  Potency: inactive

## CN(C)CCCOC1C(C(O)CO)OC2OC(C)(C)O[C@@H]21 (stereo partly specified)
[2]
  Potency: inactive
AA1029
  Potency: inactive
CP194
  Potency: inactive
CP201
  Potency: inactive
CP247
  Potency: inactive
CP250
  Potency: inactive
CP256
  Potency: inactive
CP265
  Potency: inactive
CP286
  Potency: inactive
CP335
  Potency: inactive
DFO2036
  Potency: inactive
DIV14
  Potency: inactive
DIV17
  Potency: inactive
DIV30
  Potency: inactive
Dd2
  Potency: inactive
P93_24
  Potency: inactive
PC15
  Potency: inactive
TAB109
  Potency: inactive
TAB165
  Potency: inactive

## CNC1CC(N)[C@H](O)[C@@H](O[C@@H]2OC(CO)C3OC4(OC(C(N)CO)C(O)C(O)C4O)O[C@@H]3[C@H]2O)C1O (stereo partly specified)
[1]
  outcome: inactive
[2]
  Potency: inactive
AA1029
  Potency: inactive
CP194
  Potency: inactive
CP201
  Potency: inactive
CP247
  Potency: inactive
CP250
  Potency: inactive
CP256
  Potency: inactive
CP265
  Potency: inactive
CP286
  Potency: inactive
CP335
  Potency: inactive
DFO2036
  Potency: inactive
DIV14
  Potency: inactive
DIV17
  Potency: inactive
DIV30
  Potency: inactive
Dd2
  Potency: inactive
P93_24
  Potency: inactive
PC15
  Potency: inactive
TAB109
  Potency: inactive
TAB165
  Potency: inactive

## CCC(C)C(=O)OC1CCC=C2C=CC(C)C(CCC3CC(O)CC(=O)O3)[C@@H]21 (stereo partly specified)
[1]
  outcome: inactive
AA1029
  Potency: inactive
CP194
  Potency: inactive
CP201
  Potency: inactive
CP247
  Potency: inactive
CP250
  Potency: inactive
CP256
  Potency: inactive
CP265
  Potency: inactive
CP286
  Potency: inactive
CP335
  Potency: inactive
DFO2036
  Potency: inactive
DIV14
  Potency: inactive
DIV17
  Potency: inactive
DIV30
  Potency: inactive
P93_24
  Potency: inactive
PC15
  Potency: inactive
TAB109
  Potency: inactive
TAB165
  Potency: inactive

## Nc1nc2ncc(CNc3ccc(C(=O)NC(CCC(=O)O)C(=O)O)cc3)nc2c(=O)[nH]1 (stereo unspecified)
[1]
  outcome: inactive
[2]
  Potency: inactive
AA1029
  Potency: inactive
CP194
  Potency: inactive
CP201
  Potency: inactive
CP247
  Potency: inactive
CP250
  Potency: inactive
CP256
  Potency: inactive
CP265
  Potency: inactive
CP286
  Potency: inactive
CP335
  Potency: inactive
DFO2036
  Potency: inactive
DIV17
  Potency: inactive
DIV30
  Potency: inactive
Dd2
  Potency: inactive
P93_24
  Potency: inactive
PC15
  Potency: inactive
TAB109
  Potency: inactive
TAB165
  Potency: inactive

## CCC(CCC(C)C1CCC2C3CC=C4CC(O)CC[C@@]4(C)C3CC[C@@]12C)C(C)C (stereo partly specified)
[1]
  outcome: inactive
[2]
  Potency: inactive
AA1029
  Potency: inactive
CP194
  Potency: inactive
CP201
  Potency: inactive
CP247
  Potency: inactive
CP250
  Potency: inactive
CP256
  Potency: inactive
CP265
  Potency: inactive
CP286
  Potency: inactive
CP335
  Potency: inactive
DFO2036
  Potency: inactive
DIV14
  Potency: inactive
DIV17
  Potency: inactive
DIV30
  Potency: inactive
Dd2
  Potency: inactive
P93_24
  Potency: inactive
PC15
  Potency: inactive
TAB109
  Potency: inactive
TAB165
  Potency: inactive

## COC(=O)C(Cc1ccccc1)NC(=O)C(N)CC(=O)O (stereo not drawn) (H-Asp-Phe-OMe; configuration not given here)
[1]
  outcome: inactive
[2]
  Potency: inactive
AA1029
  Potency: inactive
CP194
  Potency: inactive
CP201
  Potency: inactive
CP247
  Potency: inactive
CP250
  Potency: inactive
CP256
  Potency: inactive
CP265
  Potency: inactive
CP286
  Potency: inactive
CP335
  Potency: inactive
DFO2036
  Potency: inactive
DIV14
  Potency: inactive
DIV17
  Potency: inactive
DIV30
  Potency: inactive
Dd2
  Potency: inactive
P93_24
  Potency: inactive
PC15
  Potency: inactive
TAB109
  Potency: inactive
TAB165
  Potency: inactive
